Measurements taken from PubChem BioAssay AID2113 (National Center for Advancing Translational Sciences (NCATS), 2009).
Inconclusive results are not listed. Calls of active or inactive are those of the source. Calls follow the shape of the dose curve; as a rule, active = well fitted curve in either direction with a large enough effect; inconclusive = small, poorly fitted or top-dose-only effect; inactive = no such curve, though single readings can be large or run the other way.

The compounds below were run against Lysosomal alpha-glucosidase (Homo sapiens) (UniProt P10253) (assay: Confirmation of Inhibitors and Activators of Human alpha-Glucosidase From Spleen Homogenate). Settings: alpha-glucosidase enzyme activity; series mostly up to 60.5 µM; activity change, both directions: at the top concentration.
Summary of the method: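 Fluorogenic assay using human spleen homogenate (1 ug) as enzyme source with 1 mM 4-methylumbelliferyl-alpha-D-glucopyranoside, pH 5.0 citrate buffer, 40 min at 37 C. 4-MU read (Ex 365/Em 440) after NaOH/glycine stop; AC50 from Hill fits.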
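For Potency in this document: fluorescence of 4-methylumbelliferone released from a fluorogenic glucopyranoside substrate at pH 5.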
For activity change, both directions in this document: 0% is about no effect.
Potency is read from the fitted curve at half-maximal effect.

Activity change, both directions, inactive:
Nc1ccccc1N=Cc1ccc(-c2cccc(Cl)c2)o1 17.3%
Cc1[nH]nc2c1C(c1ccc(OC(=O)c3ccco3)cc1)C(C#N)=C(N)O2 (stereo unspecified) 1.59%
Cc1cc(C)c(C(=O)Cn2cnc3cc([N+](=O)[O-])ccc3c2=O)cc1C 2.64% [at 31.5 µM]
Cc1ccc(CCNC(=O)CNC(=S)N(Cc2ccccc2)Cc2cccnc2)cc1 3%
COc1cc(=O)[nH]c(=O)n1CC(=O)c1ccccc1 1.27% [at 31.5 µM]
CC(C)(C)OC(=O)NCCCC[C@H](NC(=O)c1nc[nH]c1C(=O)NCc1ccccc1)C(=O)OC(C)(C)C -6.76%
OC[C@H]1NC[C@@H](O)[C@@H]1O -82.2%
COc1cccc2cc(-c3nc(-c4ccc(C)cc4)c(C)s3)c(=O)oc12 4.81%
CC1(C)CC(=O)c2cc(C(=O)NCc3ccco3)c(=O)n(-c3ccc(Cl)cc3)c2C1 -1.85% [at 31.5 µM]
CCCN1CNc2c(c(=O)[nH]c(=S)n2-c2ccccc2Cl)C1 1.89% [at 31.5 µM]
CCCN1CNc2c(c(=O)[nH]c(=S)n2CCc2ccccn2)C1 -10.2%
Cc1c(C#N)c(N)nc2c3c(sc12)NC(=O)CC3c1ccc(Cl)cc1 (stereo unspecified) 7.88%
O=S(=O)(c1ccccc1)N1CCN(S(=O)(=O)c2ccccc2)CC1 4.23%
O=c1oc2ccccc2cc1-c1csc(Cc2nc3c(s2)CCCC3)n1 5.03%
Cc1ccc(C(=O)c2sc3c(c2N)c(=O)[nH]c(=O)n3CCc2ccccc2)cc1 -3.39% [at 31.5 µM]
O=NOc1ccc(/C=C/c2nccc3c2[nH]c2ccccc23)cc1 -0.201%
Cc1ccc(S(=O)(=O)NC(=O)NN2CCCCCC2)cc1 0.869%
CC(=O)c1ccc(N2CCN(C(=O)c3ccc4c(c3)CC(=O)N4)CC2)cc1 -2.08%
Cn1c2c(c(=O)n(C)c1=O)CN(CCCN1CCOCC1)CN2 6.03% [at 31.5 µM]
O=S(=O)(c1ccc(O)cc1)N1CCOCC1 -3.67%
Cc1ccc(S(=O)(=O)N2CCN(C(=O)CSc3nc4ccccc4c(=O)[nH]3)CC2)c(C)c1 -28.9%
COC(=O)c1cc(OC)c(OC)cc1NC(=O)CCCCCN1C(=O)CCC1=O 2.76% [at 31.5 µM]
CCCN1CNc2c(c(=O)[nH]c(=S)n2CCc2c(C)cccc2C)C1 9.53%
COc1ccc2cc(C#N)c(=O)oc2c1 6.52%
COc1ccc(/C=c2\s/c(=C/C(=O)c3ccc(C)cc3)[nH]c2=O)cc1OC -4.47% [at 31.5 µM]
CCc1ccc(-c2nc(-c3cc4ccc(OC(C)=O)cc4oc3=O)sc2C)cc1 3.56%
N#Cc1ccc(S(=O)(=O)N2CCOCC2)cc1 -2.24%
C[C@H](NC(=O)/C(C#N)=C/c1ccc(O)c(O)c1)c1ccccc1 3.9%
COC(=O)c1ccc(S(=O)(=O)N2CCOCC2)cc1 -1.83%

Potency, inactive:
Cc1ccc(S(=O)(=O)N2CCN(C(=O)N(c3ccccc3)c3ccccc3)CC2)cc1

Potency, active:
O=c1oc2cc(O)ccc2cc1-c1nc2c(s1)CCc1ccccc1-2 31.6 µM
O=C1Cc2cc(S(=O)(=O)N3CCN(c4ccc([N+](=O)[O-])cc4)CC3)ccc2N1 3.66 µM [inhibitor]
CCCN1CNc2c(c(=O)[nH]c(=S)n2CCc2cc(Cl)cc(Cl)c2)C1 7.94 µM
COc1ccc(CCn2c3c(c(=O)[nH]c2=S)CN(CC(C)C)CN3)cc1OC 14.1 µM
CCCN1CNc2c(c(=O)[nH]c(=S)n2CCc2cccc(Cl)c2)C1 12.6 µM
CCCN1CNc2c(c(=O)[nH]c(=S)n2CCc2c(Cl)cccc2Cl)C1 35.5 µM
